Values joined by “and” are separate entries in the source; they are usually repeats but may differ in a detail not shown here. Equal entries are not always repeated. Results filed as inconclusive are left out. Entries that show only a call come without a potency. More than one record can exist for a structure, and the calls need not agree. Active and inactive are the calls of the source. Unless noted, calls come from the whole dose curve; as a rule, active = well fitted curve in the direction sought with a large enough effect in the repeat runs; inconclusive = weak or mixed curves; inactive = no such curve, though single readings can be large; an effect the other way counts as inactive or inconclusive.
Key:
[1] = target: Peroxisome proliferator-activated receptor delta (Homo sapiens) (UniProt Q03181); experiment: qHTS assay to identify small molecule agonists of the peroxisome proliferator-activated receptor delta (PPARd) signaling pathway (AID 743212; calls by dose curve)
Peroxisome proliferator-activated receptor delta (Homo sapiens), sequence (Q03181 whole entry, looked up): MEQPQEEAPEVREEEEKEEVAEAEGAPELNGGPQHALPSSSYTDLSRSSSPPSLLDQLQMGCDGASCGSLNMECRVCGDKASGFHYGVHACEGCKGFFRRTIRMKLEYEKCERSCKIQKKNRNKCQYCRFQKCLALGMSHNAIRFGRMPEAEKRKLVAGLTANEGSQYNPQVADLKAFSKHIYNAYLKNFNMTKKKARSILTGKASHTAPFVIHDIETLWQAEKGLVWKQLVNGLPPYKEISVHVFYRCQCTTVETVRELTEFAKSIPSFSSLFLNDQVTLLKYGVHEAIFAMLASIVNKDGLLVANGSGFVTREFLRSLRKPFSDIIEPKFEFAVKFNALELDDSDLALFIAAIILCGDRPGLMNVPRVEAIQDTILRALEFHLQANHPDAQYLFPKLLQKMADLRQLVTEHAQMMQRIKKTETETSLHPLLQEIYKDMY
How it was run: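 Cells expressing a UAS-driven beta-lactamase reporter (PPARd-bla HEK293H) were given test compounds after a 5 h settle and kept at 37 C. Reporter activity was then measured as FRET fluorescence using LiveBLAzer B/G substrate.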

[2] = qHTS assay to identify small molecule antagonists of the peroxisome proliferator-activated receptor delta (PPARd) signaling pathway - cell viability counter screen (AID 743213); note: nearly all actives have a fitted effect of over 50% in size; note: potency is the fitted concentration of half-maximal effect
How it was run: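 PPARd-bla HEK293H cells (3000/well) got compound plus 300 nM L165041 agonist for 17 h at 37 C. Viability in the same wells came from CellTiter-Glo luminescence after 30 min at room temperature.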

[3] = target: Peroxisome proliferator-activated receptor delta (Homo sapiens) (UniProt Q03181); experiment: qHTS assay to identify small molecule antagonists of the peroxisome proliferator-activated receptor delta (PPARd) signaling pathway (AID 743215; active = well fitted inhibition curve with a large enough effect in the signal ratio in the repeat runs, not every such curve was filed as active; the % refers to the signal ratio;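 note: cells stimulated with agonist L165041 at 300 nM final during compound exposure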; note: potency is the fitted concentration of half-maximal effect)
How it was run: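 Here, a reporter line (HEK293H, beta-lactamase under a UAS) measures PPARd signaling. Compounds are tested against agonist L165041 at 300 nM final concentration over 17 h at 37 C, with fluorescence read after substrate.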

[4] = qHTS assay to identify small molecule agonists of the farnesoid-X-receptor (FXR) signaling pathway - cell viability counter screen (AID 743218); note: nearly all actives have a fitted effect of over 45% in size; note: potency is the fitted concentration of half-maximal effect
How it was run: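 Quantitative HTS counter screen measuring ATP-based viability via CellTiter-Glo luminescence in HEK 293T cells carrying a UAS-driven beta-lactamase reporter, after 16 h compound exposure at 37 C.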

[5] = qHTS assay to identify small molecule antagonists of the farnesoid-X-receptor (FXR) signaling pathway - cell viability counter screen (AID 743221; active = well fitted cell-killing curve with a large enough effect in the repeat runs, not every such curve was filed as active; note: nearly all actives have a fitted effect of over 50% in size; note: potency is the fitted concentration of half-maximal effect)
How it was run: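 After a 5 h settling period, FXR-bla HEK 293T cells receive compound and chenodeoxycholic acid (50 uM final) and incubate 16 h at 37 C; CellTiter-Glo luminescence, read after 30 min at room temperature, reports cell viability.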

[6] = target: Vitamin D3 receptor (Homo sapiens) (UniProt P11473); experiment: qHTS assay to identify small molecule agonists of the vitamin D receptor (VDR) signaling pathway (AID 743222; calls by dose curve; note: potency is the fitted concentration of half-maximal effect)
Vitamin D3 receptor (Homo sapiens), sequence (P11473 whole entry, looked up): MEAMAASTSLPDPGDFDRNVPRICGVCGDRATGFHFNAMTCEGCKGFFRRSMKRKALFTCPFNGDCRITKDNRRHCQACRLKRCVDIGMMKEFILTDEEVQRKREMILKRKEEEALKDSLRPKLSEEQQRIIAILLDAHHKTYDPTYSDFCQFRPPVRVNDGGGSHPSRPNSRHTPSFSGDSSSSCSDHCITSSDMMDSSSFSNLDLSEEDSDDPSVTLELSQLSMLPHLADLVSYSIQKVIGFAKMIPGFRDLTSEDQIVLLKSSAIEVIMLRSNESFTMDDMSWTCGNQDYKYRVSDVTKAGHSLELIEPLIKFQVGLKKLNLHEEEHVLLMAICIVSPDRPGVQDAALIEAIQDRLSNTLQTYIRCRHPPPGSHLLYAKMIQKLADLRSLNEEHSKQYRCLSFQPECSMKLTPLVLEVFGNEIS
How it was run: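 Tox21 cell reporter format: VDR-bla line, 16 h compound exposure in 5% CO2 at 37C, then fluorescence intensity after 2 h with LiveBLAzer B/G FRET substrate.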

[7] = target: Vitamin D3 receptor (Homo sapiens) (UniProt P11473); experiment: qHTS assay to identify small molecule antagonists of the vitamin D receptor (VDR) signaling pathway (AID 743223; active = well fitted inhibition curve with a large enough effect in the signal ratio in the repeat runs, not every such curve was filed as active; the % refers to the signal ratio)
How it was run: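 Reporter line VDR-bla; stimulus 1alpha,25-(OH)2 vitamin D3, 3 nM final; compound co-addition, 16 h 37C/5% CO2; LiveBLAzer B/G substrate 2 h RT; fluorescence intensity.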

[8] = qHTS assay to identify small molecule agonists of the vitamin D receptor (VDR) signaling pathway - cell viability counter screen (AID 743224); note: nearly all actives have a fitted effect of over 50% in size; note: potency is the fitted concentration of half-maximal effect
How it was run: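 CellTiter-Glo viability readout on VDR-bla cells, measured after 16 h of compound treatment at 37C in the same wells.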

[9] = qHTS assay to identify small molecule antagonists of the vitamin D receptor (VDR) signaling pathway - cell viability counter screen (AID 743225); note: nearly all actives have a fitted effect of over 50% in size; note: potency is the fitted concentration of half-maximal effect
How it was run: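 Parallel cytotoxicity test: VDR-UAS-bla HEK 293T, 3 nM (final) 1-alpha,25-dihydroxyvitamin D3 with test compound, 16 h, 37C. Endpoint is CellTiter-Glo luminescence in the same wells.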

[10] = qHTS assay to identify small molecule agonists of the endoplasmic reticulum stress response signaling pathway (AID 1159516; active = well fitted activation curve with a large enough effect in the signal ratio in the repeat runs, not every such curve was filed as active; the % refers to the signal ratio; note: potency is the fitted concentration of half-maximal effect)
How it was run: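 Fluorescence at 460 and 530 nm (405 nm excitation) reports beta-lactamase from an ER stress response element in HeLa cells treated 5 hr at 37 C.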

[11] = qHTS assay to identify small molecule antagonists of the retinoid-related orphan receptor gamma (ROR-gamma) signaling pathway - cell viability counter screen (AID 1159520); note: nearly all actives have a fitted effect of over 50% in size; note: potency is the fitted concentration of half-maximal effect
How it was run: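 Tet-on ROR gamma CHO cells (1,000/well) were plated 4 hr, given compounds in DMSO for 2 hr at 37 C, then induced with 1 uM final doxycycline for 16 hr. Viability was read as ATP by CellTiter-Glo luminescence after 30 min.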

[12] = target: Nuclear receptor ROR-gamma (Homo sapiens) (UniProt P51449); experiment: qHTS assay to identify small molecule antagonists of the retinoid-related orphan receptor gamma (ROR-gamma) signaling pathway (AID 1159521; note: nearly all actives have a fitted effect of over 50% in size; note: potency is the fitted concentration of half-maximal effect)
How it was run: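 Decreased RORE-driven luciferase luminescence indicates antagonism. Tet-on RORγ CHO cells received compound, then 1 uM final doxycycline 2 h later; signal read after 16 h incubation.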

[13] = qHTS assay to identify small molecule agonists of the AP-1 signaling pathway - cell viability counter screen (AID 1159525; calls by dose curve; note: nearly all actives have a fitted effect of over 55% in size; note: potency is the fitted concentration of half-maximal effect)
How it was run: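 Each titration point was normalised to DMSO and tetra n-octyl ammonium bromide controls. The read was Cell Titer Glo luminescence after 30 min at RT, following 5 h compound exposure of ME-180 AP-1-bla cells at 37 °C.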

[14] = qHTS assay to identify small molecule agonists of the AP-1 signaling pathway (AID 1159526; calls by dose curve)
[15] = qHTS assay to identify small molecule agonists of the RXR signaling pathway - cell viability counter screen (AID 1159529); note: nearly all actives have a fitted effect of over 50% in size; note: potency is the fitted concentration of half-maximal effect
How it was run: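 In this parallel viability measure, GeneBLAzer RXR-alpha HEK 293T cells (2% charcoal-stripped FBS) were given a 5 hr preincubation, treated with compounds 16 hr at 37 C, and read by CellTiter-Glo luminescence.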

[16] = qHTS assay to identify small molecule antagonists of the retinoid acid receptor (RAR) signaling pathway - cell viability counter screen (AID 1159551); note: nearly all actives have a fitted effect of over 35% in size
How it was run: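 In this counter screen, the RARE-luciferase line C3RL4 was exposed for 6 h at 37 C and 5% CO2 to compounds with retinol at 1 uM final. Cellular ATP, read by luminescence, served as the viability measure.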

[17] = target: Bile acid receptor (Homo sapiens) (UniProt Q96RI1); experiment: qHTS assay to identify small molecule antagonists of the farnesoid-X-receptor (FXR) signaling pathway (AID 743217; active = well fitted inhibition curve with a large enough effect in the signal ratio in the repeat runs, not every such curve was filed as active; the % refers to the signal ratio)
Bile acid receptor (Homo sapiens), sequence (Q96RI1 whole entry, looked up): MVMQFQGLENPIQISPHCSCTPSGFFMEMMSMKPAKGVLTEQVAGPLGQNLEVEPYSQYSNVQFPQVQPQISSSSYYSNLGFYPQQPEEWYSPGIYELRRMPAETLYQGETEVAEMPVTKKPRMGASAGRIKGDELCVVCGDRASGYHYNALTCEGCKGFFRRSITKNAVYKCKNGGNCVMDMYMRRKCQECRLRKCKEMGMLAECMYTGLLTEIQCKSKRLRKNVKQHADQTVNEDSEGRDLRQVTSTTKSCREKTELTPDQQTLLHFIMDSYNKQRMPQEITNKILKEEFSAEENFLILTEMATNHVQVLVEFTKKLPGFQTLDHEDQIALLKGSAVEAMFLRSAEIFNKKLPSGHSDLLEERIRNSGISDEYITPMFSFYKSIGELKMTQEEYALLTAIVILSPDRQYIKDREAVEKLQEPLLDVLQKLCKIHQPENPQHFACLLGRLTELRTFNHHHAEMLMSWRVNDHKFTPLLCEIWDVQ
How it was run: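 Test compounds are pin-transferred onto FXR-bla HEK 293T cells, then chenodeoxycholic acid is added at 50 uM final. After 16 h at 37 °C, LiveBLAzer B/G substrate is applied for 2 h at room temperature and fluorescence read.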

[18] = target: Bile acid receptor (Homo sapiens) (UniProt Q96RI1); experiment: qHTS assay to identify small molecule agonists of the farnesoid-X-receptor (FXR) signaling pathway (AID 743220; active = well fitted activation curve with a large enough effect in the signal ratio in the repeat runs, not every such curve was filed as active; the % refers to the signal ratio; note: potency is the fitted concentration of half-maximal effect)
How it was run: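 FXR-UAS-bla HEK 293T cells carrying a UAS-driven beta-lactamase reporter were plated for 5 h at 37C/5% CO2, then exposed to DMSO-dissolved Tox21 10K compounds for 16 h at 37C. A LiveBLAzer B/G FRET substrate was loaded for 2 h at room temperature before fluorescence reading.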

[19] = qHTS assay to identify small molecule agonists of the endoplasmic reticulum stress response signaling pathway - cell viability counter screen (AID 1159517; calls by dose curve; note: nearly all actives have a fitted effect of over 50% in size; note: potency is the fitted concentration of half-maximal effect)
How it was run: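 Cpd-treated ESRE-bla HeLa (5 hr, 37 C) → LiveBLAzer 2 hr RT → CellTiter-Glo 30 min RT → luminescence.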

[20] = target: Retinoic acid receptor RXR-alpha (Homo sapiens) (UniProt P19793); experiment: qHTS assay to identify small molecule agonists of the RXR signaling pathway (AID 1159527; calls by dose curve; note: nearly all actives have a fitted effect of over 35% in size)
Retinoic acid receptor RXR-alpha (Homo sapiens), sequence (P19793 whole entry, looked up): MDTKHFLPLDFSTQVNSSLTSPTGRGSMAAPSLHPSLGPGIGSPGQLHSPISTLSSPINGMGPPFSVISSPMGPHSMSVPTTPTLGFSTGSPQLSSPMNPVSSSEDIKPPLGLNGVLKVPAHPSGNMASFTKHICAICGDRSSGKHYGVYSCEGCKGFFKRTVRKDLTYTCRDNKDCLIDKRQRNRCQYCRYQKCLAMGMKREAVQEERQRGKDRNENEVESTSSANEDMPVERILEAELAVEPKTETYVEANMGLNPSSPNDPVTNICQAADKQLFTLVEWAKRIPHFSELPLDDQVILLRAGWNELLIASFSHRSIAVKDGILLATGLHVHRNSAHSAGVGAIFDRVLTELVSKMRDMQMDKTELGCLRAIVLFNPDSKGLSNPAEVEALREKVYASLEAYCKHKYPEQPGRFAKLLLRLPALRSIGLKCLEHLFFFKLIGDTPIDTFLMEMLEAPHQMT
How it was run: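 16 hr incubation of compound-treated RXR-alpha-UAS-bla HEK 293T cells (2% charcoal-stripped FBS, 37 C) preceded a 2 hr room-temperature LiveBLAzer FRET substrate step and blue/green fluorescence measurement.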

Compound	outcome [1]	Potency [2]	Potency [3]	Potency [4]	Potency [5]	Potency [6]	Potency [7]	Potency [8]	Potency [9]	Potency [10]	Potency [11]	Potency [12]	Potency [13]	Potency [14]	Potency [15]	Potency [16]	Potency [17]	Potency [18]	Potency [19]	Potency [20]
CC(C)=C1CC[C@@H](C)CC1=O	inactive	inactive	inactive	inactive	inactive	inactive	inactive	inactive	inactive	inactive	inactive	inactive	inactive	inactive	inactive	inactive	–	–	–	–
C(=C/c1ccccc1)/c1ccccc1	inactive	inactive	inactive	inactive	inactive	inactive	inactive	inactive	inactive	inactive	inactive	inactive	inactive	inactive	inactive	inactive	inactive	inactive	–	–
CNCC[C@H](Oc1cccc2ccccc12)c1cccs1	–	5.31 µM (active)	–	6.68 µM (active)	11.9 µM (active)	–	–	11.9 µM (active)	8.49 µM (active)	inactive	inactive	–	inactive	–	23.9 µM (active)	–	–	–	inactive	–
CCCCN(CCCC)CCC(O)c1cc2c(Cl)cc(Cl)cc2c2cc(C(F)(F)F)ccc12 (centres undefined)	inactive	–	inactive	29.8 µM (active)	–	inactive	inactive	inactive	–	inactive	–	29.8 µM (active)	inactive	–	23.9 µM (active)	inactive	–	inactive	inactive	–
Cc1ccc2ccc3cccc4ccc1c2c34	inactive	inactive	inactive	inactive	inactive	–	–	inactive	–	inactive	inactive	–	inactive	inactive	–	inactive	–	inactive	inactive	–
CC(NCCC(c1ccccc1)c1ccccc1)c1ccccc1 (centres undefined)	–	8.41 µM (active)	–	23.7 µM (active)	inactive	inactive	–	23.7 µM (active)	–	inactive	–	29.8 µM (active)	inactive	–	–	–	–	inactive	inactive	–
Cn1cnc2ncnc(N)c21	inactive	inactive	inactive	inactive	inactive	inactive	inactive	inactive	inactive	inactive	inactive	–	inactive	inactive	inactive	inactive	–	–	–	–
CCCCCCCC/C=C\CCCCCCCC(=O)OCCOC(=O)CCCCCCC/C=C\CCCCCCCC	inactive	inactive	inactive	–	inactive	inactive	inactive	inactive	inactive	–	inactive	inactive	inactive	inactive	inactive	inactive	inactive	inactive	inactive	inactive
CCCCCCOc1ccc(O)cc1	inactive	–	inactive	inactive	inactive	inactive	–	–	inactive	inactive	inactive	inactive	–	–	–	inactive	–	–	–	–
CC(C)OC(=O)c1cc(C(=O)OC(C)C)cc([N+](=O)[O-])c1	–	–	–	–	inactive	–	–	inactive	–	inactive	inactive	–	inactive	–	–	inactive	–	–	–	–
CC(C)c1ccc(O)c(C(C)C)c1	inactive	–	inactive	inactive	–	inactive	–	–	–	inactive	–	inactive	–	–	38.9 µM (active)	–	–	–	–	–
C[C@]12CC[C@H]3C(=CCc4cc(O)ccc43)[C@@H]1CCC2=O	inactive	–	inactive	inactive	inactive	inactive	–	inactive	–	inactive	inactive	inactive	–	inactive	21.9 µM (active)	–	–	inactive	–	–
C=C(C)C(=O)OCCC[Si](Cl)(Cl)Cl	inactive	inactive	inactive	–	inactive	inactive	inactive	inactive	inactive	–	inactive	inactive	inactive	inactive	inactive	inactive	–	–	inactive	inactive
CN1CCN(C2Cc3ccccc3Sc3ccc(Cl)cc32)CC1 (centres undefined)	inactive	–	–	26.6 µM (active)	29.8 µM (active)	–	inactive	–	–	inactive	–	26.6 µM (active)	–	–	23.9 µM (active)	inactive	–	inactive	–	–
CC(C)(c1cc(Br)c(OCCO)c(Br)c1)c1cc(Br)c(OCCO)c(Br)c1	–	42.7 µM (active)	–	19.1 µM (active)	–	–	–	38 µM (active)	–	inactive	47.5 µM (active)	–	–	–	42.7 µM (active)	inactive	–	inactive	–	–
CC(=O)OC(OC(C)=O)c1ccc([N+](=O)[O-])o1	–	–	–	–	–	–	–	44.4 µM (active)	49.8 µM (active)	inactive	–	31.2 µM (active)	–	–	49.8 µM (active)	–	–	–	–	–
Cc1ccc(N)cc1O	–	inactive	–	–	inactive	–	–	–	–	inactive	inactive	–	38.9 µM (active)	–	–	inactive	–	–	–	–
c1ccc(Nc2cccc3ccccc23)cc1	–	inactive	inactive	inactive	inactive	inactive	inactive	55.7 µM (active) and inactive	inactive	inactive	–	inactive	31.3 µM (active) and 49 µM (active)	–	24.9 µM (active)	–	–	–	–	inactive
CCN(CC)CCOc1ccc(C(O)(Cc2ccc(Cl)cc2)c2ccc(C)cc2)cc1 (centres undefined)	–	13.3 µM (active)	29.8 µM (active)	13.3 µM (active)	29.8 µM (active)	–	–	–	23.9 µM (active)	inactive	–	–	–	–	21.3 µM (active)	–	–	inactive	–	–
O=C(Nc1ccc(Cl)c(Cl)c1)c1cc(Cl)cc(Cl)c1O	–	11 µM (active)	–	3.89 µM (active)	13.8 µM (active)	–	–	1.95 µM (active)	2.75 µM (active)	19.5 µM (active)	9.69 µM (active)	–	–	–	19.5 µM (active)	–	–	–	–	–
COC(=O)[C@]1(C)CCC[C@@]2(C)[C@H]1CC=C1C=C(C(C)C)CC[C@@H]12	–	inactive	–	–	–	inactive	inactive	inactive	inactive	–	inactive	inactive	inactive	inactive	inactive	inactive	inactive	–	49 µM (active)	inactive
C=CC(=O)OCCOCC(CC)(COCCOC(=O)C=C)COCCOC(=O)C=C	–	36.1 µM (active)	–	51 µM (active)	51 µM (active)	–	–	64.3 µM (active)	64.3 µM (active)	inactive	11.3 µM (active)	–	–	–	–	–	–	–	–	–
CCCCCCC(C)Nc1ccc(Nc2ccccc2)cc1 (centres undefined)	inactive	–	49 µM (active)	–	49 µM (active)	–	–	38.9 µM (active)	43.6 µM (active)	inactive	–	–	49 µM (active)	–	–	–	–	–	–	–
CCOC(=O)C1=C(C)NC(C)=C(C(=O)OCC)C1c1ccccc1/C=C/C(=O)OC(C)(C)C	–	18.8 µM (active)	–	23.7 µM (active)	–	29.8 µM (active)	–	inactive	–	19 µM (active)	29.8 µM (active)	–	26.8 µM (active)	–	–	inactive	–	33.5 µM (active)	–	–
COCC(=O)O[C@]1(CCN(C)CCCc2nc3ccccc3[nH]2)CCc2cc(F)ccc2[C@@H]1C(C)C	–	16.8 µM (active)	–	11.9 µM (active)	23.7 µM (active)	–	–	26.6 µM (active)	21.3 µM (active)	inactive	29.8 µM (active)	26.6 µM (active)	inactive	–	15.1 µM (active)	–	–	inactive	–	–
O=C(Oc1ccccc1)c1cccc(C(=O)Oc2ccccc2)c1	–	–	–	–	–	–	–	inactive	–	inactive	inactive	inactive	inactive	–	–	inactive	–	–	–	–
Cc1cccc(Br)c1	inactive	inactive	inactive	inactive	inactive	–	–	inactive	inactive	inactive	inactive	–	–	–	55.3 µM (active)	inactive	–	–	–	–
CC(O)C#CC(C)O (centres undefined)	inactive	inactive	–	inactive	inactive	–	–	–	–	inactive	27 µM (active)	19.1 µM (active)	–	–	43.2 µM (active)	–	–	–	–	–
